# This is a sample that favours compounds with a hit; in the whole collection about 12% have one here.
# BAZ2B block: inhibitors of human BAZ2B bromodomain. Q9UIF8. AlphaScreen BAZ2B-H3K14Ac peptide displacement. Potency, µM (series often up to 114 µM), for inactives: at the highest dose activity change, negative = inhibition, most hits filed as inhibitors. 360,000 compounds, 4.4% hits. AID 504333; also: % is scaled to controls: 0 for no effect and ±100 for the full control effect; nearly all actives have a fitted effect of over 60% in size
#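 AlphaScreen displacement of biotin-H3(5-23)K14Ac peptide (50 nM final) from BAZ2B (50 nM final) in PBS pH 7.4, 0.01% Tween-20; complex preformed 30 min RT, then compounds (top 110 uM) 30 min RT, beads 20 min dark.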
# HP1b binding inh: HP1-beta chromodomain-methylated histone interaction inhibition; AlphaScreen HP1-beta / biotin-H3K9me3 peptide binding; AID 540317; Potency, µM (series often up to 114 µM), without a hit: top-dose activity change, negative = inhibition, usual class: inhibitors; 390,000 compounds, 0.56% hits; also: nearly all actives have a fitted effect of over 70% in size
# Target sequence (P83916 whole entry, looked up): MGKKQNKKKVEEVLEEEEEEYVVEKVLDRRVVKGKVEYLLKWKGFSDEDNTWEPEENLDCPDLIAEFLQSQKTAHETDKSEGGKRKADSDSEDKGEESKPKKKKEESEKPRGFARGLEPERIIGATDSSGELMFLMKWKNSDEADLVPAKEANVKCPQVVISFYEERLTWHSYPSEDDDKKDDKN
#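 HP1-beta protein (50 nM final) preincubated 30 min at room temperature with biotinylated H3(1-18)K9me3 peptide (50 nM) in PBS pH 7.4, 0.01% Tween-20, then compound added for 30 min. AlphaScreen streptavidin donor/nickel chelate acceptor beads (10 ug/mL final), 30 min dark, luminescence read.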
# G9a block: blocks human histone lysine methyltransferase G9a; Q96KQ7; G9a H3K9 monomethylation, AlphaScreen, 2 h; Potency, µM (titrated, usually from 102 µM), inactives show at the highest dose activity, negative = inhibition, usual class: inhibitors; 350,000 compounds, 8.8% hits; AID 504332; also: % is scaled to controls: 0 for no effect and ±100 for the full control effect; nearly all actives have a fitted effect of over 75% in size
# Target sequence (Q96KQ7 913-1193 limits assumed): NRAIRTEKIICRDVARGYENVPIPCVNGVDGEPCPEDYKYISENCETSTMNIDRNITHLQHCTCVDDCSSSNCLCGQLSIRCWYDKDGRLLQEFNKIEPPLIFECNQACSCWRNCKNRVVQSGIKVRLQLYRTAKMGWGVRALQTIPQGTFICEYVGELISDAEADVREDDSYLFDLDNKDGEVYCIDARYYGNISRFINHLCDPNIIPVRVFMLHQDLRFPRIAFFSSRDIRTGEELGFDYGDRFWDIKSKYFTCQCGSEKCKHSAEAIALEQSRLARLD
#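 Signal arises when biotinylated H3K9 peptide, once monomethylated, bridges streptavidin donor and antibody-captured acceptor beads. Enzyme at 20 nM was preincubated 15 min with test compounds; peptide 500 nM and SAM 20 uM then reacted for 2 h.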
# Sfp PPTase inh: inhibitors of Bacillus subtilis Sfp phosphopantetheinyl transferase; Q9F4F7; Biochemical Sfp PPTase activity, qHTS; Potency, µM, inactives show largest response in the series, negative = inhibition, actives largely listed as inhibitors; 310,000 compounds, 3.5% hits;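 also: the enzyme is Sfp with the accession as filed and its product quenches rhodamine fluorescence; 0% = enzyme reaction without inhibitor and -100% = no enzyme wells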
#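 Buffer: 50 mM Hepes-Na pH 7.6, 10 mM MgCl2, 0.01% Nonidet P-40, 0.01% BSA. Enzyme 15 nM, pre-exposed to compound 15 min; substrates then added and fluorescence change tracked over 30 min.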
# L3MBTL1 inh-1: L3MBTL1 (human) inhibition. Q9Y468. AlphaScreen L3MBTL1–H3K9me1 peptide binding. Potency, µM (doses to about 57.1 µM), for the others: at the highest dose activity, negative = inhibition, usual class: inhibitors. 230,000 compounds, 0.66% hits. AID 485360; also: % is scaled to controls: 0 for no effect and ±100 for the full control effect; nearly all actives have a fitted effect of over 60% in size
#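 AlphaScreen assay: L3MBTL1 (50 nM final) was preincubated 30 min at room temperature with biotinylated H3(1-15)K9me1 peptide (75 nM final), then 30 min with library compounds; streptavidin donor and nickel chelate acceptor beads (10 ug/mL final) added, 30 min dark.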
# JMJD2A Tudor: JMJD2A Tudor domain (human) inhibition | AlphaScreen JMJD2A-Tudor / H3K4me3 peptide binding | 390,000 compounds, 4.4% hits | Potency, µM (doses to about 114 µM), for inactives: at the top dose activity change, negative = inhibition, most hits filed as inhibitors | O75164; also: % is scaled to controls: 0 for no effect and ±100 for the full control effect; nearly all actives have a fitted effect of over 50% in size
# L3MBTL1 inh-2: blocks human L3MBTL1 methyl-lysine binding; shares compounds with L3MBTL1 inh-1; L3MBTL1 methyl-lysine binding inhibition, biochemical qHTS; Potency, µM, actives largely listed as inhibitors; 500 compounds, 91% hits; AID 540279; also: nearly all actives have a fitted effect of over 70% in size
# AlphaScreen ctr2: AlphaScreen signal inhibition, L3MBTL1 hit counter-screen | 500 tested, under 10 active | AID 602224 | AlphaScreen counterscreen, signal inhibition | shares compounds with L3MBTL1 inh-1 | Potency, µM (highest dose often 57.1 µM), for inactives: at the top dose activity change, negative = inhibition, usual class: inhibitors; also: 0% is about no effect
# An asterisk follows results filed as active; ? = inconclusive; . = no result shown; ! = a repeat was not active; [ ] = remark or other dose. Calls follow the shape of the dose curve; as a rule, active = well fitted curve in the direction sought with a large enough effect; inconclusive = small, poorly fitted or top-dose-only effect, or another doubt; inactive = no such curve, though single readings can be large; an effect the other way counts as inactive or inconclusive. Potency is read from the fitted curve at half-maximal effect.
SMILES,BAZ2B block,HP1b binding inh,G9a block,Sfp PPTase inh,L3MBTL1 inh-1,JMJD2A Tudor,L3MBTL1 inh-2,AlphaScreen ctr2
N#C/C(=C\c1cccnc1)c1ccc(Br)cc1,4%,44%,1%,4%,15%,4%,.,.
CCn1cc(C(=O)NCC(C)C)c(=O)c2cc(F)c(N3CCN(C(=O)c4ccco4)CC3)cc21,-4%,-18%,8%,6%,.,-16%,.,.
COCCOC(=O)c1[nH]c2c(c1C)C(=O)CC(c1ccco1)C2 (stereo not drawn),50µM*,50µM*,50µM*,-26%,32µM*,45µM*,15*,-1%
Cc1ccc(NC(=O)CC(=O)Nc2ccc(C)cc2C)c(C)c1,3%,51%,5%,2%,.,-3%,.,.
CCc1cccc(C)c1Nc1c(-c2ccsc2)nc2ncccn12,?,0%,-43%[59 µM],.,.,-35%,.,.
COc1ccc(-c2ncccc2O)cc1,-1%,13%,1%,7%,.,-4%,.,.
CCNc1nc(NCC)n2c(SCC(=O)Nc3ccc(F)cc3)nnc2n1,?,10%,?,.,28µM*,-18%,?,18%
CC(=O)c1ccc2c(c1)N(C)c1ccccc1S2,223%,456%,160%[59 µM],-27%,124%,151%[57.1 µM],.,.
CCc1ccc(N=C2NC(=O)/C(=C/c3cc(OC)c(OC)c(OC)c3)S2)cc1,-1%,30%,27%,-12%,-4%,-32%,.,.
CCNC(=S)N1CCN(c2cccc(C(F)(F)F)c2)CC1,-5%,32%,10%,16%,7%,-15%,.,.
O=C(Oc1c(CN2CCOCC2)cc(Cl)c2cccnc12)c1ccccc1F,3.5µM*,2%,-46%,13%,14µM*,25µM*,27*,2%
COc1ccc(C2=Nn3c(nnc3-c3ccccc3C)SC2)cc1OC,.,.,.,5%,.,-19%,.,.
Cc1cc(-c2nc3c4c5c(sc4[nH]c(=O)n3n2)CCC5)c(C)o1,50µM*,?,?,28µM*,8.9µM*,?,9.5*,-1%
CCOc1ccc(Cc2nccc3cc(OCC)c(OCC)cc23)cc1OCC,.,.,-46%[2.33 µM],-10%,.,.,.,.
Oc1[nH]c2ccc(Br)cc2c1N=NC(=S)Nc1ccc(F)cc1,?,?,-41%,?,.,-31%,.,.
COc1cc(/C=C/[N+](=O)[O-])ccc1OCc1cccc(C(=O)O)c1,28µM*,7%,14µM*,14µM*,28µM*,-31%,?,2%
O=C(CC1Sc2ccccc2NC1=O)Nc1cccc(C(=O)O)c1 (stereo not drawn),56µM*,?,40µM*,-23%,11µM*,50µM*,0.95*,11%
Cn1nc2c(c1C(=O)O)CCCC2,-36%,13%,?,10%,5.6µM*,?,15*,15%
CCOC(=O)CN1C(=O)S/C(=C\c2ccc(-c3ccc(C(=O)O)c(Cl)c3)o2)C1=O,?,-13%,50µM*,50µM*,28µM*,79µM*,13*,-1%
CCCCCCNC(=O)c1cc(-c2ccco2)nc2ccccc12,35µM*,22µM*,8.9µM*,?,14µM*,20µM*,7.5*,8%
O=C(O)c1cc(-c2ccco2)nc2ccc(Br)cc12,11%,56µM*!,3.5µM*,13µM*!,4.5µM*,13µM*!,2.4*,1%

# Assay outcomes from PubChem.
